Bioassay records: PubChem BioAssay, Johns Hopkins Ion Channel Center
KCNQ2 block: blocks the rat KCNQ2 potassium channel. CHO-K1 KCNQ2, FluxOR thallium flux, 20 min; stronger effect = lower value. B-score at 10 µM. 310,000 tested, 1.1% active. O88943;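 active means fluorescence ratio B-score at most minus 3 library SDs, with starting brightness B-score within 2 library SDs, cut at about -5.5 in these data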
KCNQ2 enhance: enhances the rat KCNQ2 potassium channel; O88943; CHO-K1 KCNQ2, FluxOR thallium flux fluorescence; stronger effect = higher value; B-score at 10 µM; 310,000 tested, 0.54% active;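 active means fluorescence ratio B-score at least 3 SD of library B-scores, with initial fluorescence B-score within 3 of them, cut at about 5.3 in these data; same plate scores as AID 2156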;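 further: B-score of peak minus minimum over baseline fluorescence ratio after K+ and Tl+ stimulus; positive B-score means potentiation of KCNQ2 with more thallium influx and brighter signal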
Kir21 conf inh: confirmation of mouse Kir2.1 potassium channel inhibitors | 2,300 tested, 41% active | Kir2.1-expressing cells, FluxOR thallium flux fluorescence; stronger effect = lower value | shares compounds with KCNQ2 enhance | Tl flux remaining, % of negative control (stronger effect = lower value), % at 10 µM;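 active means Primary-screen hit whose thallium flux fell at least 3 control SD below untreated wells in both duplicates, with normal baseline fluorescence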;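 further: 0% = blank wells without stimulus and 100% = stimulated no-compound controls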
HEK293 Tl flux: counter-screen for Kir2.1 inhibitors: effect in parental HEK293 cells; shares compounds with KCNQ2 enhance; AID 2105; FluxOR thallium flux fluorescence; 0% = unstimulated blank wells; 2,300 tested, 19% active; FluxOR signal as % of negative control (100 = no effect), % at 10 µM;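 active means dye signal at least 3 control SD above or below untreated wells in both duplicates, raw fluorescence within 3, either direction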;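 further: percent is based on the flux ratio of peak minus minimum fluorescence over baseline F0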
CHO-K1 Tl ctr: counter-screen for KCNQ2 potentiators: effect in parental CHO-K1 cells. shares compounds with KCNQ2 enhance. FluxOR thallium flux fluorescence; zero = vehicle mean+3SD, 100% = vehicle-minus-blank window. activity increase over 3SD of controls, % at 10 µM. 1,200 tested, 43% active. AID 2282;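 active means signal rise of at least 3 SD above the untreated control mean, in both duplicate wells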;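 further: counter screen of KCNQ2 potentiator hits so any rise reflects channel-independent effects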
KCNQ1 sel pot: human KCNQ1 counter-target activity of KCNQ2 potentiators; CHO KCNQ1 stable, FluxOR thallium flux fluorescence; beyond 3SD, as % of vehicle-control signal; AID 2283; 1,200 tested, 28% active; activation over 3SD threshold, % at 10 µM; shares compounds with KCNQ2 enhance;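 active means fluorescence ratio rise of at least 3 SD of vehicle wells above their mean, in both replicate wells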;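 further: 0% = vehicle mean plus 3 SD and 100% = vehicle minus unstimulated blank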
Target sequence (P51787 whole entry, looked up): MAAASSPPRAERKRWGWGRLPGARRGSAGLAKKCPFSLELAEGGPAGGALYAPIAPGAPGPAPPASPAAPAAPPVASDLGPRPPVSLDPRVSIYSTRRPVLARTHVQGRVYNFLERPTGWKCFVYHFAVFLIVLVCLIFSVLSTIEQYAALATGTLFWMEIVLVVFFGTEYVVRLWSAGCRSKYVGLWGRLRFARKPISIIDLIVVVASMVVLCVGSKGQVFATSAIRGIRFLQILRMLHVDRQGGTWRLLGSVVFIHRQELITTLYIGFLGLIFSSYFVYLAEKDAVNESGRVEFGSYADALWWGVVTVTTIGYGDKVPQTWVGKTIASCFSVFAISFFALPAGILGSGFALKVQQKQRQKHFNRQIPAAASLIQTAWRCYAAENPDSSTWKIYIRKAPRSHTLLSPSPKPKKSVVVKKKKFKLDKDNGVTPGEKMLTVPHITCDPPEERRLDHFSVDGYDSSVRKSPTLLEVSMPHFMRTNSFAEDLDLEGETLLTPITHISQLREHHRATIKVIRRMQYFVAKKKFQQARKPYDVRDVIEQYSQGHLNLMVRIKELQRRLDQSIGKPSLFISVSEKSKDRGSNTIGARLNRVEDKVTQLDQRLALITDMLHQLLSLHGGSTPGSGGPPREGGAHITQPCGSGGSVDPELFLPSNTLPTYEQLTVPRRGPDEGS
KCNQ2 pot conf: confirmation of rat KCNQ2 potassium channel potentiators; shares compounds with KCNQ2 enhance; CHO-KCNQ2 cells, FluxOR thallium flux fluorescence; potentiation, less the hit threshold, % at 10 µM; 1,200 tested, 68% active;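 active means fluorescence ratio rising 3 SD or more over the vehicle control mean in both replicates, plus primary screen hit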;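 further: peak minus minimum thallium fluorescence divided by baseline after K/Tl stimulus; 0% = vehicle mean plus 3 SD and 100% = vehicle minus unstimulated blank difference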
Kir2-1 sel: mouse Kir2.1 off-target activity of KCNQ2 potentiators | shares compounds with KCNQ2 enhance | AID 2345 | activity over 3SD threshold, % at 10 µM | 1,200 tested, 2% active | HEK293 Kir2.1, FluxOR thallium flux fluorescence;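 active means fluorescence ratio rise of at least 3 SD above the vehicle-control mean, seen in both replicates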;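 further: 0% = vehicle mean plus 3 SD and 100% = vehicle minus no-stimulus blank window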
KCNQ2 W236L MoA: KCNQ2 potentiators acting on retigabine-insensitive rat KCNQ2 W236L mutant; 940 tested, 10% active; CHO KCNQ2-W236L, automated patch clamp current; shares compounds with KCNQ2 enhance; AID 2558; current increase over 3SD of negative controls (%), stronger effect = higher value, % at 25 µM;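 active means current increase at least 3 SD of the untreated controls above them in both duplicate recordings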
Starred values were filed as active, the others as inactive; i = inactive; / = no result shown. In the library only some 1.6% were active in any assay of this set; here they are far more common.

SMILES | KCNQ2 block | KCNQ2 enhance | Kir21 conf inh | HEK293 Tl flux | others
COc1cccc(NC(=O)c2ccc(NC(=O)C3CC(=O)OC34CCCCC4)cc2)c1 (centres undefined) | i | 0.55 | / | /
CNCc1ccccc1Sc1ccc(O)c(O)c1 | i | / | 39%* | i
CC1CN(c2ccc([N+](=O)[O-])c(NCCOc3ccc(Cl)cc3)c2)CC(C)N1 (centres undefined) | -7* | -7 | 67%* | i
Cc1ccoc1C(=O)Nc1ccc2ccccc2c1 | i | 19* | i | i | CHO-K1 Tl ctr=49*;KCNQ1 sel pot=-17;KCNQ2 pot conf=75*;Kir2-1 sel=-18;KCNQ2 W236L MoA=i
COc1ccc(NC(=O)CN(C)C(=O)c2cc(CN3C(=O)c4ccccc4C3=O)ccc2OC)cc1 | i | / | / | /
CCC(=O)N1CCN(c2ccccc2NC(=S)NC(=O)c2ccco2)CC1 | i | / | / | /
Cc1ccc(C(C)C)c(OCCN)c1 | i | 0.89 | / | /
COc1ccc(CCC(C)NCCc2ccc(Cl)cc2Cl)cc1 (centres undefined) | i | / | 16%* | i
O=C(NCCc1nnc2ccc(N3CCCC3)nn12)c1ccccc1 | i | 2.2 | / | /
O=C(Cc1cccc(F)c1F)NC1CCCN(Cc2ccc(Cl)cc2)C1 (centres undefined) | i | 6.2* | i | 218%* | CHO-K1 Tl ctr=116*;KCNQ1 sel pot=-15;KCNQ2 pot conf=16*;Kir2-1 sel=-50;KCNQ2 W236L MoA=i
N#C/C(=C/C=C/c1ccccc1)C(=O)Nc1ccccc1 | i | / | / | /
CCCn1nnnc1NCc1ccc(C(C)C)cc1 | i | 0.6 | / | /
C=CCc1cc(Cl)ccc1OCCOCCNC(C)CC (centres undefined) | i | 0.16 | i | i
CCN(CC)C(=O)C1CCN(C(=O)c2oc3ccc(C)cc3c2C)CC1 | i | / | / | /
Cc1ccc(Cl)cc1N1CCN(C(=O)CCCn2c(=O)c3cccn3c3cccnc32)CC1 | i | / | / | /
COc1ccc(NC(=O)CN(c2ccccc2F)S(=O)(=O)c2ccc(C)cc2)c(OC)c1 | i | / | / | /
COc1ccccc1OCCCCCc1c(C)n[nH]c1C | i | / | / | /
Cc1ccc(C(=O)Nc2nc3ccccc3c(=O)s2)cc1 | i | 6.1* | i | 254%* | CHO-K1 Tl ctr=-14;KCNQ1 sel pot=-15;KCNQ2 pot conf=-2;Kir2-1 sel=-17
COc1ccccc1Nc1ncc(C(=O)N2CCN(Cc3ccc(OC)c(OC)c3OC)CC2)c2ccccc12 | i | / | / | /
CN(Cc1ccc(F)cc1)C(=O)c1sccc1-c1ccccc1 | i | / | 64%* | i
CN(Cc1ccccc1)C(NC(=O)c1ccco1)C(Cl)(Cl)Cl (centres undefined) | i | 0.56 | / | /
COc1ccccc1C1(CCNC(C)c2cccs2)CCOC(C(C)C)C1 (centres undefined) | i | 0.28 | 40%* | 72%*
CCOC1(C)OCC(=O)[C@]2(CCC3C4CCC5=CC(=O)C=CC5(C)C4C(=O)CC32C)O1 (some centres undefined) | i | / | / | /
N#Cc1c(C(F)(F)F)cc(-c2ccccc2)nc1SCc1nc(N)nc(N2CCOCC2)n1 | i | 10* | i | i | CHO-K1 Tl ctr=-19;KCNQ1 sel pot=-22;KCNQ2 pot conf=17*;Kir2-1 sel=-17;KCNQ2 W236L MoA=i
CN(CC(=O)Nc1c(Cl)cccc1Cl)C(=O)C1CCN(C(=O)Nc2ccccc2)CC1 | i | / | / | /
Cc1ccc(S(=O)(=O)NCCC(=O)N2CCCCCC2)cc1 | i | 0.07 | / | /
Cc1nnc(SCC(=O)Nc2cc(C(F)(F)F)ccc2N2CCOCC2)o1 | i | 0.41 | / | /
CCOC(=O)c1c(C)n(-c2ccccc2)c2ccc(OCCN(C)C)cc12 | i | / | / | /
CCOC(=O)C1(Cc2cccc(Cl)c2)CCCN(C(=O)CCN2CCCC2=O)C1 (centres undefined) | i | / | / | /
